# Compound activity from PubChem BioAssay.
# CF NFkB inh: inhibitors of cystic fibrosis induced NF-kB. AID 588850. hit rate 0.86% among 360,000. KKLEB NF-kB-GFP reporter, PAF-induced, GFP fluorescence overnight. inhibition, % at 5 µM;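 active = at least 50% inhibition at 5 µM, scaled per plate between neutral and stimulator controls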;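 also: PAF is a Pseudomonas aeruginosa culture filtrate used as stimulus; plate controls were PAF-stimulated DMSO wells for no effect and unstimulated DMSO wells for full effect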
# TRPM1 prom inh: MITF TRPM1 promoter inhibition in SK-MEL-5 cells; SK-MEL-5 TRPM1 promoter luciferase, 24 h; AID 488899; inhibition, % at 12.5 µM; hit rate 0.83% among 330,000;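 active = mean inhibition across replicates of 60% or more, whatever share of single replicates reaches that level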
# CHOP inh: blocks CHOP induction under ER stress | CHO-K1 CHOP-promoter luciferase, tunicamycin-induced, 15-18 h | inhibition, % at 10 µM | AID 2732 | hit rate 3.8% among 220,000;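 active = compounds that reduced the stress-induced luciferase reporter signal by more than about 70% of percent inhibition, limit read from the data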;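 also: 0% = tunicamycin plus vehicle and 100% = wells without tunicamycin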
# HIF-2a inh: inhibitors of HIF-2a | 786-0 RCC cells HIF-2a reporter, luciferase luminescence, overnight | inhibition, % at 18.8 µM | hit rate 0.72% among 360,000;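 active = inhibition of the luminescence signal of 40% or more relative to plate controls, in a single-dose primary screen at 18.75 µM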
# Peg3 prom inh: Peg3 promoter activity inhibition | HeLa PEG-Prom luciferase reporter, luminescence, overnight | inhibition, % at 20 µM | hit rate 1.7% among 360,000 | AID 588405;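 active = inhibition of at least 50% at 20 µM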
# KKLEB tox: counter-screen for CF NF-kB inhibitors: cytotoxicity; activity change (cytotoxicity), % at 5 µM; hit rate 0.36% among 360,000; KKLEB CF airway cells viability, ATPlite luminescence, overnight; stronger effect = lower value; cells stimulated with P. aeruginosa culture filtrate;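 active = corrected activity change at or below -50% at 5 µM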
# Numbers without * were called inactive; x = no result given. Rows were chosen to be rich in hits. Some 4.3% of all compounds tested hit in one or more screens of this group.
SMILES,CF NFkB inh,TRPM1 prom inh,CHOP inh,HIF-2a inh,Peg3 prom inh,KKLEB tox
CCc1ccc(/C=C2\SC(=S)N(CCC(=O)N3CCN(C)CC3)C2=O)cc1,22,1,-6,3,15,0
CCCS(=O)(=O)c1c(S(=O)(=O)CCC)c2c(C)cccn2c1C(N)=O,3,2,-4,7,9,7
Cc1cc(-n2c(C)cc(C(=O)COc3ccc(Cl)cc3C(N)=O)c2C)no1,-6,x,x,7,17,5
O=C1Nc2ccccc2C12OCC(COc1ccc(Cl)cc1)O2 (configuration not stated),8,-14,80*,-64,-15,-10
Cn1c2c(c(=O)n(C)c1=O)C(C(F)(F)F)(C(F)(F)F)N=C(CCC1CCCCC1)N2,24,5,60,11,58*,7
O=C1C(F)=CC(COC(c2ccccc2)(c2ccccc2)c2ccccc2)OC1n1cc(F)c(=O)[nH]c1=O (configuration not stated),90*,114*,x,87*,98*,-82*
CC12CCC(=O)C=C1CCC1C3CC(O)C(O)(C(=O)CO)C3(C)CC(O)C12F (configuration not stated),78*,-1,x,13,-6,-7
COc1ccc2[nH]c(=O)c(CN(Cc3cccs3)S(=O)(=O)c3cccc4nsnc34)cc2c1,98*,11,12,-25,66*,-53*
C=C(C)COc1ccc(-c2[nH]ncc2-c2ccc(OC)c(OC)c2)c(O)c1,26,28,x,21,39,-8
COc1ccc(-c2cn3c4c(sc3n2)CCCC4)cc1,-10,-8,9,-19,-58,-67*
Cn1c(=O)c2c(SCC(=O)c3ccccc3)nc(C3CC3)nc2n(C)c1=O,21,7,29,1,3,5
O=C1CC(c2ccc(F)cc2)Sc2ccccc2N1 (configuration not stated),0,7,5,-16,-50,-6
CSC[C@H]1CN(Cc2cccnc2)C(=O)[C@@H]1CC(=O)Nc1ccc(Br)cc1,-20,x,x,7,6,16
CC(C)(C)OC(=O)NCc1ccc(NC(=O)c2nc[nH]c2C(=O)NCCCNC(=O)c2[nH]cnc2C(=O)Nc2ccc(CNC(=O)OC(C)(C)C)cc2)cc1,40,30,x,16,78*,7
C[C@H]1CN([C@@H](C)CO)S(=O)(=O)c2ccc(Br)cc2O[C@@H]1CN(C)Cc1cccc(F)c1,-9,x,x,16,56*,-2
COc1ccc(-c2ccnc3nc(N4CCN(c5ccccc5)CC4)nn23)cc1,-5,3,72*,10,22,9
COc1cc2sc(-c3ccccc3OC)c(-c3ccc(OCCN4CCCCC4)cc3)c2cc1OC,19,25,x,19,89*,-30
Cc1ccc(CNC(=O)C2(NC(=O)Nc3ccc(C)cc3)CCCCC2)cc1,4,-4,79*,11,27,9
Cc1nc2nc(-c3ccc(F)cc3)cn2nc1C,-14,-15,x,-56,-88,7
COc1ccccc1Oc1nc(C)c(C(C)=O)cc1C#N,4,13,14,9,8,-3
CC(=O)c1ccccc1OCc1ccc(S(=O)(=O)Cc2ccccc2)cc1,-13,0,x,-15,22,8
CC(=O)Nc1c(Br)cc2c(c1Br)C(=O)c1ccccc1-2,0,-3,x,-18,-5,-6
OC(CSc1c(Cl)cccc1Cl)CN1CCN(c2ccc(F)cc2)CC1 (configuration not stated),12,-7,88*,8,13,-15
OCC[C@@H]1C[C@H](O)[C@@H](O)[C@]2(Cc3ccccc3CO2)O1,-12,10,x,13,3,-4
CN(C)c1ccc(Cc2cc3c(O)ccc(O)c3cc(Cc3ccc(N(C)C)cc3)c2=O)cc1,-8,37,x,48*,25,1
SMILES,CF NFkB inh,TRPM1 prom inh,CHOP inh,HIF-2a inh,Peg3 prom inh,KKLEB tox
CC(C)COc1ccc(-c2nn(-c3ccccc3)cc2C(=O)Nc2nccs2)cc1,5,-14,11,6,18,14
c1ccc(-c2nnc(C3CC(c4ccncc4)=NO3)o2)cc1 (configuration not stated),9,9,x,7,0,-16
CC1(C)NC(=O)N(CCC(=O)Nc2cc(C(F)(F)F)ccc2Cl)C1=O,-19,9,x,12,-1,8
CC(C)(C)c1ccc(S(=O)(=O)N2CCN(C(=O)C3=COCCO3)CC2)cc1,33,3,x,14,10,-6
CC(C)N1C/C(=C/c2cccnc2)C(=O)/C(=C/c2cccnc2)C1,-49,90*,100*,23,26,13
Cc1ccc(NS(=O)(=O)c2ccc(C)c(C(=O)NCC(c3ccccc3)N(C)C)c2)cc1 (configuration not stated),26,-2,x,-15,-9,-16
COc1ccc2nc3cc(Cl)ccc3c(Nc3cc(CN4CCCC4)c(O)c(CN4CCCC4)c3)c2n1,30,x,x,14,97*,3
CCCCCC(O)(CCCCC)C(=O)NNc1ccccc1,-9,5,91*,17,17,-5
CC(=O)C1=CCC(c2ccc(C)o2)N(S(=O)(=O)c2ccc(C)cc2)C1 (configuration not stated),4,x,x,0,-9,-8
COc1ccc(-c2nn(-c3ccccc3)cc2C(=O)NC2CCCCC2C)cc1 (configuration not stated),11,-7,x,6,23,-8
Cc1[nH]n(-c2ccccc2)c(=S)c1C=Nc1cccc([N+](=O)[O-])c1,3,9,80*,11,11,-2
O=C(CCCN1C(=O)/C(=C/c2cccs2)SC1=S)Nc1cccc(O)c1,-1,-5,x,14,61*,-4
O=Nc1c(O)n(Cc2ccc(Cl)cc2)c2ccccc12,30,12,16,21,30,12
C=CCn1c(=O)c2c3c(sc2n2c(Nc4ccc(C(=O)OCC)cc4)nnc12)CCCC3,4,1,88*,15,21,8
Nc1nc(CN2CCN(c3cccc(Cl)c3)CC2)nc(N2CCCc3ccccc32)n1,6,11,88*,9,1,3
CCOc1cc2nc3c4ccccc4n(C)c3nc2cc1OCC,8,-27,34,-120,-85,-2
O=C(Nc1ccc2c(c1)C(=O)N(CC1CCCO1)C2=O)c1ccc(Cl)c(Cl)c1 (configuration not stated),-15,-19,91*,-32,-28,11
COc1ccccc1-c1cnc(C(O)c2cccc(F)c2)[nH]1 (configuration not stated),7,x,x,-38,-18,-22
Cc1cccc(C)c1NC(=O)C(CCc1ccccc1)n1c(=O)c(-c2ccccc2)nc2ccccc21 (configuration not stated),x,x,x,21,x,x
CN1CCC(NC(=O)Nc2cccc(C(F)(F)F)c2)CC1,1,5,-4,15,-10,3
COc1ccccc1NC(=O)Nc1nc(C(N)Cc2ccc(Cl)cc2)cs1 (configuration not stated),6,x,x,11,106*,-7
COc1ccc(Cn2c(=O)c3c(nc(NCCO)n3C)n(C)c2=O)cc1,5,-12,22,8,6,-6
